Measurements from PubChem BioAssay (NCI).
This is part of a sample that, as a whole, favours compounds with a hit. Of some 83,000 tested, about 20% had one in any assay.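 Assay: single dose, 48 h. Readout: percent growth (0 = no net growth; negative = cell death). Active: <10.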 Unmarked numbers belong to inactive results. The source made the active and inactive calls.

Key:
Assay in all cases: NCI-60 one-dose screen, 48 h (100 = growth as untreated, 0 = no growth, -100 = all killed)
Conditions in all cases: 10 µM unless noted
[1] = tested on: DU-145 prostate
[2] = tested on: K-562 leukemia
[3] = tested on: MALME-3M melanoma
[4] = tested on: MDA-MB-231 breast
[5] = tested on: RXF 393 renal
[6] = tested on: SF-268 CNS
[7] = tested on: SF-295 CNS
[8] = tested on: SF-539 CNS
[9] = tested on: UACC-257 melanoma
[10] = tested on: M14 melanoma
[11] = tested on: HCT-15 colon
[12] = tested on: HT29 colon
[13] = tested on: SNB-75 CNS
[14] = tested on: SNB-19 CNS
[15] = tested on: U251 CNS
[16] = tested on: PC-3 prostate
[17] = tested on: SK-MEL-5 melanoma
[18] = tested on: UACC-62 melanoma
[19] = tested on: LOX IMVI melanoma
[20] = tested on: SK-MEL-28 melanoma

With `CC1=C2[C@@H](CC1)[C@]1(C)O[C@@](C(C)C)(C[C@H]1OC(=O)CO)[C@H]2OC(=O)CCCc1ccccc1` the growth [1] was 75.8%, the growth [2] was 53.9% and the growth [3] was 57.3%. The growth [4] was 88.2%, the growth [5] was 86.2% and the growth [6] was 73.4%. For the same compound, the growth [7] was 78.5%, the growth [8] was 96.6% and the growth [9] was 85.1%. The growth [10] was 77.5%, the growth [11] was 65.7% and the growth [12] was 72.1%. The growth [13] was 90.8%, the growth [14] was 92.5% and the growth [15] was 74.5%. The growth [16] was 26.9%, the growth [17] was 66.8% and the growth [18] was 40.2%. The growth [19] was 52.3% and the growth [20] was 90.2%.

`O=C(Nc1ccc(Oc2cccc(F)c2)c(Cl)c1)c1cnccn1` gave a growth [1] of 19.1%, a growth [2] of 13.4% and a growth [3] of 51.4%. The growth [4] was 53.5%, the growth [5] was 7.37% (active) and the growth [6] was 55.5%. The growth [7] was 36%, the growth [8] was -3.46% (active) and the growth [9] was 64.9%. The growth [10] was 25.6%, the growth [11] was 31.2% and the growth [12] was 9.13% (active). For the same compound, the growth [13] was 0.855% (active), the growth [14] was 40.4% and the growth [15] was 25.7%. The growth [16] was 16.7%, the growth [17] was 9.61% (active) and the growth [18] was 33.5%. It also gave a growth [19] of 43.9% and a growth [20] of 60.6%.

In the case of `COc1ccc2c(O)cc3c(c2c1)[C@H](CCl)CN3C(=O)c1cc2cc(NC(=O)CCN3CCOCC3)ccc2[se]1`, the growth [1] is reported as -0.877% (active), the growth [2] is reported as 70.1% and the growth [3] is reported as -88% (active). For the same compound, the growth [4] was -58.4% (active), the growth [5] was -88.4% (active) and the growth [6] was -42.7% (active). For the same compound, the growth [7] was -77.7% (active), the growth [8] was -64.4% (active) and the growth [9] was -47.5% (active). The growth [10] was -71.1% (active), the growth [11] was 0% (active) and the growth [12] was -39.8% (active). For the same compound, the growth [13] was -87.8% (active), the growth [14] was -76.2% (active) and the growth [15] was -85.7% (active). For the same compound, the growth [16] was 74.1%, the growth [17] was -85.9% (active) and the growth [18] was -76.4% (active). The growth [19] was -62.5% (active) and the growth [20] was -58.7% (active).

`COc1cccc2cc(N(C)c3ncnc4ccccc34)ccc12` was tested, and the growth [1] was 10.3%, the growth [2] was 9.92% (active) and the growth [3] was 39.4%. It also gave a growth [4] of 31.3%, a growth [5] of 25.9% and a growth [6] of 30.2%. For the same compound, the growth [7] was 11%, the growth [8] was -28.5% (active) and the growth [9] was 25.3%. For the same compound, the growth [10] was 14.3%, the growth [11] was 11.1% and the growth [12] was 2.77% (active). The growth [13] was 34.8%, the growth [14] was 31.8% and the growth [15] was 11%. The growth [16] was 5.88% (active), the growth [17] was -32.4% (active) and the growth [18] was 23.4%. The growth [19] was 15.5% and the growth [20] was 33.3%.

In the case of `COc1cccc(C2C(C#N)=C(N)Oc3c2ccc2ccccc32)c1` (stereo not given), the growth [1] is reported as 16.9%, the growth [2] is reported as 6.44% (active) and the growth [3] is reported as 54.4%. It also gave a growth [4] of 24.2%, a growth [5] of 40.7% and a growth [6] of 30.9%. The growth [7] was 23.5%, the growth [8] was -12% (active) and the growth [9] was 82%. The growth [10] was 9.7% (active), the growth [11] was 9.22% (active) and the growth [12] was 7.48% (active). The growth [13] was 79.8%, the growth [14] was 37.3% and the growth [15] was 24.6%. For the same compound, the growth [16] was 21.5%, the growth [17] was -1.37% (active) and the growth [18] was 37.6%. It also gave a growth [19] of 14.6% and a growth [20] of 69.3%.

`N#CSCc1cc(Cl)c(CSC#N)cc1Cl` showed a growth [1] of 59.7%, a growth [2] of 29.2% and a growth [3] of 58%. For the same compound, the growth [4] was 57.6%, the growth [5] was 34.3% and the growth [6] was 63.3%. It also gave a growth [7] of 97.5%, a growth [8] of 45.7% and a growth [9] of 103%. For the same compound, the growth [10] was 27.4%, the growth [11] was 31.9% and the growth [12] was 40.6%. For the same compound, the growth [13] was 47.9%, the growth [14] was 89% and the growth [15] was 106%. For the same compound, the growth [16] was 75.8%, the growth [17] was 48.5% and the growth [18] was 71.1%. The growth [19] was 30.5% and the growth [20] was 87.9%.

With `CC1=C([Se]CC(OC(=O)[C@@H](CO)NC(=O)OC(C)(C)C)C(=O)NCCCCCC(=O)OCc2ccccc2)C(=O)c2ccccc2C1=O` (stereo not given in full) the growth [1] was -54.6% (active), the growth [2] was -4.48% (active) and the growth [3] was -68.1% (active). The growth [4] was -54.4% (active), the growth [5] was -99.4% (active) and the growth [6] was -2.71% (active). The growth [7] was -38.4% (active), the growth [8] was -92.6% (active) and the growth [9] was -94% (active). For the same compound, the growth [10] was -95% (active), the growth [11] was -45.8% (active) and the growth [12] was -67.5% (active). For the same compound, the growth [13] was -99.6% (active), the growth [14] was -87% (active) and the growth [15] was -85.8% (active). The growth [16] was -72.6% (active), the growth [17] was -89.9% (active) and the growth [18] was -76% (active). The growth [19] was -76.6% (active) and the growth [20] was -89.1% (active).

Work on `CCCCC1=C(Br)C(=O)c2ncccc2C1=O` yielded a growth [1] of 103%, a growth [2] of 30.2% and a growth [3] of 101%. The growth [4] was 77.6%, the growth [5] was 98.3% and the growth [6] was 95.5%. For the same compound, the growth [7] was 106%, the growth [8] was 94.5% and the growth [9] was 92.6%. It also gave a growth [10] of 98.2%, a growth [11] of 100% and a growth [12] of 104%. It also gave a growth [13] of 91.9%, a growth [14] of 97.9% and a growth [15] of 95.5%. For the same compound, the growth [16] was 90%, the growth [17] was 90.3% and the growth [18] was 93.4%. It also gave a growth [19] of 94.6% and a growth [20] of 115%.
